Source: PubChem BioAssay (NCI)
This is part of a sample that, as a whole, favours compounds with a hit. Of some 79,000 tested, about 15% had one in any assay. Unmarked numbers belong to inactive results. The source made the active and inactive calls. Cut-off read from the data, not from the text of the source: active = growth inhibition above about 70%; inactive = the rest.

assay: NCI Yeast Anticancer Drug Screen. Data for the sgs1 mgt1 strain (AID 161);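 note: 0% = growth of cultures given vehicle only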; conditions: S. cerevisiae sgs1 mgt1 strain, at 5.0 µM (retest, dose inferred, filed as 0.5), stronger effect = higher value
How it was run: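 Percent growth inhibition was derived by comparing compound-exposed mutant yeast with vehicle-exposed cultures. The strain carries alterations in DNA damage repair.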

Compound	growth inhibition
COC(=O)C1C(c2ccccc2)=N[C@@H](c2ccccc2)[C@H]1C(=O)OC (stereo not given in full)	9%
CCCCCCCCCC(C)CC(=O)NCCCN(C)CCCCN(C)C (stereo not given) (tested in a mixture with another compound)	35%
Cc1ccc(N=C2SC(=S)N(CCC[N+](C)(C)C)C2=Nc2ccc(C)cc2)cc1	-10%
N#CSc1ccc(O)c2ccccc12	19%
CCCCCC1OC(CCCCC)OC(CCCCC)O1 (stereo not given)	0%
ClC1(c2ccccc2)c2ccccc2-c2ccccc21	-6%
CCN(CC)c1ccc(NC(CC(O)c2ccccc2)c2ccccc2)cc1 (stereo not given)	-5%
CCCCCCC[n+]1ccc(C(=O)c2ccccc2)cc1	100% (active)
O=c1[nH][nH]c(=O)c2c1nc(SCc1ccccc1)n2Cc1ccccc1	-1%
CCOC(=O)C(NNc1ccccc1)C(c1ccccc1)[P+](c1ccccc1)(c1ccccc1)c1ccccc1 (stereo not given)	85% (active)
CC(C)/C=C1\CCC(CN2CCOCC2)C1=O (stereo not given)	22%
CCc1cc2nc3c(=O)[nH]c(=O)nc-3n(CCN(CCO)CCO)c2cc1CC	2%
c1ccc2c(c1)OCC(CN1CCN(CC3COc4ccccc4O3)CC1)O2 (stereo not given)	47%
CNC(C)C(=O)c1ccc2ccc3ccccc3c2c1 (stereo not given)	-2%
O=[N+]([O-])c1ccc(N=C(Cl)C(Cl)(c2ccccc2)c2ccccc2)cc1	-20%
O=[N+]([O-])c1ccc2c(c1)Cc1cc(Cl)ccc1-2	1%
CCCCCCOC(=O)Nc1ccc(S(=O)(=O)N2CCCCC2)cc1	7%
CCCCCCCCCCCOc1cccc(N2C(N)=NC(N)=NC2(C)C)c1	99% (active)
O=Nc1c(NO)c2ccccc2c2ccccc12	-8%
CCCCCCCCCCCCCCCCOS(=O)(=O)O	49%

Compound	growth inhibition
CCCCCCCCCCCCCCCCCC[N+](C)(C)Cc1ccc(C[N+](C)(C)CCCCCCCCCCCCCCCCCC)cc1	5%
NNc1ccc2ccccc2n1	3%
Cc1cc(NC(=S)SCc2ccc(F)cc2)c([N+](=O)[O-])cc1C	87% (active)
COC(=O)/C(=C\c1cn(C(C)=O)c2ccccc12)P(=O)(OC)OC	2%
O=C(Nc1ccccc1)c1ccccc1O	2%
CC(=O)c1c2c(cc3c1CC1(Cc4ccccc4C1=O)C3)CCC2 (stereo not given)	-36%
CC(=O)c1c(-c2ccco2)c(C#N)c(=S)n(C2OC(CO)C(O)C(O)C2O)c1-c1ccccc1 (stereo not given)	0%
CC1(C)OC2C(CO)OC(n3ncc(=S)[nH]c3=O)C2O1 (stereo not given)	4%
C=C(C)C1CC/C(C)=C/CCC2(C)OC2CC/C(CO)=C\C1O (stereo not given)	41%
CC(C)CCSc1ncnc2nc[nH]c12	-1%
COC(=O)C1(Cc2ccc3c(c2)CCC3)Cc2ccc3c(c2C1O)CCC3 (stereo not given)	15%
Nc1ccc(C(=O)NN2C(=O)C(Cl)C2c2cc(Br)cc(Br)c2O)cc1 (stereo not given)	-3%
COc1ccc(SC2=C(N(C)C(C)=O)C(=O)c3ccccc3C2=O)cc1	97% (active)
O=[N+]([O-])c1ccc(N/N=C/CCCCCCCCCCBr)c([N+](=O)[O-])c1	-5%
O=C(c1ccccc1)c1cccc2ccccc12	-2%
O=S1(=O)CCc2ccccc2C(Br)C1Br (stereo not given)	15%
CC(/C=N/NS(=O)(=O)c1ccc(C)cc1)=C(c1ccccc1)c1ccccc1	-79%
Cc1cc(CC(O)(C(F)(F)F)C(F)(F)F)cc(CC(O)(C(F)(F)F)C(F)(F)F)n1	-3%
O=S(=O)(c1cc(Cl)c(Cl)cc1Cl)N(CCCCCN(S(=O)(=O)c1cc(Cl)c(Cl)cc1Cl)S(=O)(=O)c1cc(Cl)c(Cl)cc1Cl)S(=O)(=O)c1cc(Cl)c(Cl)cc1Cl	-14%
O=c1cc(-c2ccccc2)oc2ccc(-c3ccc4oc(-c5ccccc5)cc(=O)c4c3)cc12	-10%
